FadD28 FP inh – M. tuberculosis FadD28 bisubstrate binding inhibition. FadD28 bisubstrate probe binding, fluorescence polarization. inhibition, % at 12.5 µM. 0.22% of 360,000 active. AID 588549; in the data active = inhibition above about 8.5%, passing the limit was not always enough; inconclusive = no clear call, values can overlap the other calls
Yp Topo-I inh – Y. pestis Topo-I inhibition via cleavage products; AID 504884; Y. pestis Topo-I cleavage product accumulation, plate reader; activity, % at 10 µM; 0.064% of 360,000 active; in the data active = activity above about 50%, passing the limit was not always enough; inconclusive = no clear call, values can overlap the other calls
Rv3671c protease – inhibits the M. tuberculosis serine protease Rv3671c | inhibition, % at 5.96 µM | 0.048% of 320,000 active | AID 2606; in the data active = inhibition above about 38%;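 note: extracellular domain of Rv3671c used as enzyme; 0% = enzyme with DMSO and 100% = no enzyme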
Target sequence (P9WHR9 whole entry, looked up, the tested form may be a part): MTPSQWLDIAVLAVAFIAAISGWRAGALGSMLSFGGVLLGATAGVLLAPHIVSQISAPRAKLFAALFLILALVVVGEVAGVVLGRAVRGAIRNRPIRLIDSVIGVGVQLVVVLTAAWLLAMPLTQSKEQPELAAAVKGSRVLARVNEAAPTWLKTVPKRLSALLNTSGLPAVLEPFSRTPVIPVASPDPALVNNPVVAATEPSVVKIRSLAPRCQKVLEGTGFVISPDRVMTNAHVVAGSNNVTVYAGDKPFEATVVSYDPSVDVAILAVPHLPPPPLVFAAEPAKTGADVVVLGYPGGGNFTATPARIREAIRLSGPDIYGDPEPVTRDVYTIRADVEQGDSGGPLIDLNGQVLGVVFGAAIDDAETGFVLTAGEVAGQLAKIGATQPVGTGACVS
PfHsp40 yeast – compounds rescuing yeast from Plasmodium falciparum HSP40 toxicity; S. cerevisiae expressing PfHsp40, growth rescue, ATP luminescence; growth rescue, % at 12.5 µM; 0.68% of 340,000 active; in the data active = growth rescue above about 28%, passing the limit was not always enough; inconclusive = no clear call, values can overlap the other calls;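 note: yeast W303a lacking pdr1 and pdr3 grown in galactose medium; growth measured after three days at 30 °C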
Mtb betalactam – beta-lactam sensitization of Mtb H37Rv. M. tuberculosis H37Rv growth with meropenem, percent inhibition. inhibition, % at 25 µM. 0.27% of 330,000 active; call rule not given here;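 note: growth measured after seven days incubation then overnight dye step; 0% = bacteria only wells and 100% = bacteria with antibiotic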
UGM FP inh – inhibitors of M. tuberculosis UDP-galactopyranose mutase; P9WIQ1; purified UGM, fluorescence polarization probe displacement; inhibition, % at 10 µM; 0.06% of 320,000 active; in the data active = inhibition above about 10%, passing the limit was not always enough; inconclusive = no clear call, values can overlap the other calls
The depositor's hits bear a star; u = inconclusive; x = not tested or not shown. Sampled rows, rich in hits. Any-hit rate of the full collection: about 0.98%.

SMILES | FadD28 FP inh | Yp Topo-I inh | Rv3671c protease | PfHsp40 yeast | Mtb betalactam | UGM FP inh
CC1(C(=O)NCc2ccc(F)c(F)c2)Cc2c(-c3ccccc3)ccnc2O1 (configuration not stated) | 0.3 | 21.9 | x | x | x | x
Cc1c(Cl)cccc1NS(=O)(=O)c1ccc2c(c1)C1C=CCC1C(c1ccc(C(=O)O)cc1)N2 (configuration not stated) | 27.7* | -1.5 | 10.1 | 34.8* | 1.4 | 3.4
CCOC(=O)C(=Cc1ccc(N(C)C)cc1)C(=O)c1ccccc1 | -3.7 | x | x | x | x | x
CCOC(=O)N1CCN(S(=O)(=O)c2ccc(C(=O)NNc3nc4c(C)cc(C)cc4s3)cc2)CC1 | 15.0* | 27.8 | 0.4 | x | -2.0 | 5.2
Cc1ccc([N+](=O)[O-])cc1-c1[nH]c(-c2ccc(O)c(O)c2)nc1-c1ccccc1 | 12.9* | 1.0 | 2.6 | 0.8 | -2.8 | -0.6
CCCCn1c(SCC(=O)NCc2ccco2)nc2c1c(=O)n(C)c(=O)n2C | -1.9 | 6.3 | 6.0 | 44.5* | -12.0 | 0.3
O=C(CCN1C(=O)c2ccccc2C1=O)c1ccccc1 | -0.9 | 6.9 | x | x | x | x
Cn1cccc1-c1cc(C(=O)N/N=C/c2ccccc2Cl)[nH]n1 | -2.3 | -4.0 | -10.7 | 0.3 | -7.1 | -1.8
c1ccc(Nc2cccc3c(Nc4ccccc4)cccc23)cc1 | -2.5 | -9.5 | 6.8 | -1.4 | 6.2 | 0.8
CC1(C(=O)OCC(=O)Nc2ccc3ccccc3c2)CC1(Cl)Cl (configuration not stated) | -2.0 | -5.9 | -8.4 | 45.7* | 34.7 | -0.3
N#CC1=C(N)C(C#N)(C#N)C2(C(=O)Nc3ccccc32)C2CCCC=C12 (configuration not stated) | -3.0 | -6.5 | -2.8 | 30.2* | 6.1 | 2.6
Nc1ccc(S(=O)(=O)Nc2nccs2)cc1N=Nc1ccccc1[N+](=O)[O-] | 11.6* | -15.8 | x | 1.7 | x | x
COc1ccc(CCNc2cc(N3CCN(C(=O)c4ccc(C)cc4)CC3)ccc2[N+](=O)[O-])cc1OC | x | x | 42.6* | x | -2.1 | -1.7
COc1cc(/C=C2/C(=O)NN(c3cccc(F)c3)C2=O)ccc1OC(=O)c1ccco1 | 4.2 | -5.5 | 6.9 | -1.0 | 99.9 | 1.3
Cc1ccc(-c2cc(C(=O)N3CCN(c4ccccc4O)CC3)c3ccccc3n2)o1 | -4.4 | 23.3 | 2.1 | 136.7* | 76.7 | 0.7
O=C(NNC(=S)NC(=O)c1ccccc1Cl)c1cccc([N+](=O)[O-])c1 | x | 6.1 | -8.5 | u | -0.1 | 1.7
CC(=O)c1cccc(N/C=C\C(=O)c2ccc(C)cc2)c1 | -2.3 | 11.7 | -1.7 | 27.2* | -4.0 | 0.9
Cc1ccc(S(=O)(=O)NN=C2CCc3ccccc32)cc1 | -2.3 | 2.6 | x | x | x | x
Nc1ccc(-c2c3ccc(=O)cc-3oc3cc(O)ccc23)c(C(=O)O)c1 | 4.8 | 4.0 | 5.2 | -0.4 | 2.1 | 45.3*
O=C(Cc1cccs1)Nc1cc(SCCO)cc([N+](=O)[O-])c1 | -1.7 | -6.6 | 3.0 | 0.4 | -5.9 | 10.6*
CCCNC(=O)c1onc(CSc2ccc(F)c(F)c2)c1C(=O)NCCC | x | x | 5.4 | x | -1.7 | 1.3
Cc1n[nH]c(=O)c2c(NC(=O)CSc3nnc(-c4ccco4)n3C)oc(C)c12 | -0.6 | 3.8 | -6.0 | 0.1 | -1.7 | 46.9*
CN(C)CCNC(=O)c1onc(CSc2ccc(F)cc2)c1C(=O)NCCN(C)C | 0.4 | -1.2 | -6.1 | 33.8* | -5.2 | -1.3
O=C(O)Cn1ccc2cc(S(=O)(=O)N3CCCCC3)ccc21 | -0.9 | 0.2 | x | x | x | x
CCOC(=O)c1ccc(NC(=O)CC2NCCNC2=O)cc1 (configuration not stated) | -2.3 | -4.2 | -3.7 | 1.1 | -1.3 | -3.0
SMILES | FadD28 FP inh | Yp Topo-I inh | Rv3671c protease | PfHsp40 yeast | Mtb betalactam | UGM FP inh
O=C(O)C1Cc2[nH]cnc2C(c2ccc(F)cc2)N1 (configuration not stated) | -2.2 | 1.9 | -1.5 | 60.6* | 5.9 | -0.6
Oc1ccc(N=Nc2ccc3ccccc3c2)cc1 | -3.4 | -23.5 | -23.9 | 72.1* | 25.3 | 1.6
COc1ccc(-n2nc(C#N)c(Cl)cc2=O)cc1 | -1.9 | 12.1 | x | 189.7* | x | x
COc1ccc(-n2c(C)cc(C(=O)Cn3nc(C(=O)O)c4ccccc4c3=O)c2C)cc1 | -2.8 | -1.2 | -20.6 | -0.4 | 15.7 | -1.2
COc1ccc(-c2cc(=O)c3ccc(O)cc3o2)cc1OC | -0.7 | -1.2 | x | x | x | x
S=C(NCc1ccccc1)NCc1cccc(CNC(=S)NCc2ccccc2)c1 | 24.9* | 12.9 | -87.2 | 22.8 | 24.0 | 1.0
OC(c1cccc(Cl)c1)c1ncc(-c2ccc(Oc3ccccc3)cc2)[nH]1 (configuration not stated) | 0.5 | -1.0 | x | x | x | x
CNc1ccc2ncc(-c3ccc(OC)c(OC)c3)n2n1 | -3.8 | -11.9 | x | x | x | x
CN1C(=O)CN(CCN2CC(=O)N(C)C(=O)C2)CC1=O | -2.4 | 6.2 | x | x | x | x
COc1ccc([C@H]2C[C@H](O)[C@@H](n3cc(-c4ccc(F)cc4)nn3)CN2Cc2cccs2)cc1 | -4.5 | 32.9 | x | x | x | x
CCN(CC)S(=O)(=O)c1cccc(C(=O)Nc2ccc(S(=O)(=O)NC3=NCCCCC3)cc2)c1 | 0.3 | 16.7 | -0.9 | -0.9 | -0.1 | -0.3
CC(=O)c1ccc(NC(=O)Nc2ccc(NS(=O)(=O)c3ccc(C)cc3)cc2)cc1 | 11.2* | -12.4 | -105.7 | 1.3 | -9.8 | 4.7
CCc1nc2c(OCc3ccc(F)cc3)cccn2c1N(C)C(=O)CC(C)C | -0.4 | 25.5 | x | x | x | x
COc1cc(C2(c3ccc(O)c(OC)c3)C(=O)Nc3c(Br)cc(Br)cc32)ccc1O | -4.9 | -4.9 | -0.1 | 65.7* | 7.3 | 3.9
CCNC(=O)C1CCCN(Cc2ccc(C)c3ccccc23)CC1 (configuration not stated) | -4.6 | 12.6 | x | x | x | x
CC(C)=NNC(=O)c1c(O)c2ccccc2[nH]c1=O | -4.5 | 0.5 | -7.4 | 100.3* | 99.8 | 1.9
CC(=O)Oc1c(Sc2ccccc2[N+](=O)[O-])c(C)nn1C(C)(C)C | -1.3 | 10.9 | 3.0 | 42.3* | -4.2 | -1.7
C[C@H]1[C@H](OC(=O)CCC(=O)NCc2ccc(C(=O)O)cc2)O[C@@H]2O[C@@]3(C)CC[C@H]4[C@H](C)CC[C@@H]1C24OO3 | -1.4 | 4.1 | -3.2 | 188.3* | 4.3 | 1.1
Cc1ccc(S(=O)(=O)N2CC3(O)CN(C(=O)OC(C)C)N(C(=O)OC(C)C)CC3(OC(=O)NCC3CCCCC3)C2)cc1 (configuration not stated) | -3.3 | 8.0 | x | x | x | x
Fc1cccc2sc(Nc3nnc(-c4ccco4)o3)nc12 | -2.1 | -7.1 | 5.2 | 74.1* | 94.7 | 0.2
COc1cnn(-c2ccccc2)c(=O)c1SCc1ccc(Cl)cc1Cl | -1.2 | 19.5 | -6.4 | 88.5* | -8.0 | -1.0
COc1ccc(OC)c(C(C)NC(C)=O)c1 (configuration not stated) | -1.6 | 1.5 | -0.3 | 0.7 | 7.8 | 0.3

Source: PubChem (several laboratories)
